Laboratory results published in PubChem BioAssay (Tox21).
Several values for one entry are separate records, joined by “and”; a condition that tells them apart may be missing. Identical values can stand only once. Inconclusive results are not listed. The source holds several records for some structures; these can differ, active in one and inactive in another. Activity calls are given as the source filed them. The call rests on the fitted dose curve; in most records, active means well fitted activation curve with a large enough effect in the repeat runs; inconclusive means weak or mixed curves; inactive means flat fitted curve, though single readings scatter.
On the % scale 0 is the no-effect control and ±100 the full control effect; potency means the concentration at half of the fitted maximal effect.

Experiment: A CellTox Green Cytotoxicity Assay to monitor cytotoxicity in HepG2 cells - 0 hour (AID 1224882); further: nearly all actives have a fitted effect of over 35% in size
Settings: CellTox Green fluorescence; series mostly up to 76.8 µM; cytotoxicity: at the top concentration
Outline: (§1)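 HepG2 cells, 600/well, preincubated 5 h with CellTox Green dye, then exposed to Tox21 compounds in DMSO at 37 C for up to 40 h. Dead-cell DNA fluorescence read at the indicated time point.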
In the case of CCN(CC)c1ccc2c(C)cc(=O)oc2c1, the Potency was “inactive”.
In the case of CCCN[C@H]1CCc2nc(N)sc2C1, the Potency was “inactive”.
With CC(C)(C)c1ccccc1 the “cytotoxicity” value was -4.96% (inactive).
With NC12CC3CC(CC(C3)C1)C2 the “cytotoxicity” value was 1.21% [at 35.3 µM] (inactive).
In the case of NC(N)=NC(=O)Cc1c(Cl)cccc1Cl, the “cytotoxicity” value was 11.6% [at 35.3 µM] (inactive).
With CC(C)(C)NC(=O)[C@@H]1CN(Cc2cccnc2)CCN1C[C@@H](O)C[C@@H](Cc1ccccc1)C(=O)N[C@H]1c2ccccc2C[C@H]1O the Potency was “inactive”.
With CCCCCCCCCCCCCC[P+](CCCC)(CCCC)CCCC the Potency was “inactive”.
For CCCNC(C)C(=O)Nc1ccccc1C (centres undefined), the “cytotoxicity” value was -6.96% [at 35.3 µM] (inactive).
With CCOc1ccccc1C(N)=O the Potency was “inactive”.
In the case of CC(=O)CC(C)=O, the “cytotoxicity” value was -7.34% (inactive).
In the case of O=c1n(CC2CO2)c(=O)n(CC2CO2)c(=O)n1CC1CO1 (centres undefined), the Potency was “inactive”.
In the case of NNCCc1ccccc1, the Potency was “inactive”.
With CC1COC(=O)O1 (centres undefined) the Potency was “inactive and 43.6 µM (active)”.
In the case of CC1=CC(=O)c2ccccc2C1=O, the Potency was “inactive”.
With O=Nc1ccc(Nc2ccccc2)cc1 the Potency was “inactive”.
For Oc1ccc(Cl)cc1Cc1cc(Cl)ccc1O, the Potency was “inactive”.
In the case of CCCCOCCOC(=O)c1ccccc1C(=O)OCCOCCCC, the Potency was “inactive”.
With CCn1cc(C(=O)O)c(=O)c2cc(F)c(N3CCNC(C)C3)c(F)c21 (centres undefined) the “cytotoxicity” value was 2.73% [at 35.3 µM] (inactive).
In the case of O=C(O)CP(=O)(O)O, the “cytotoxicity” value was 0.427% [at 35.3 µM] (inactive).
With CCN(CC)C(=O)Nc1ccc(OCC(O)CNC(C)(C)C)c(C(C)=O)c1 (centres undefined) the “cytotoxicity” value was -12.5% [at 35.3 µM] (inactive).
With CCOc1ccc2c(c1)C(C)=CC(C)(C)N2 the Potency was “inactive”.
With COc1ccc(Cc2cnc(N)nc2N)cc1OC the “cytotoxicity” value was -16.9% [at 35.3 µM] (inactive).
With Cc1occc(=O)c1OC(=O)C(C)C the “cytotoxicity” value was 6.56% (inactive).
In the case of CC(=O)C1=C(C)[C@@H]2C[C@@]3(C1)[C@H](C)CC[C@H]3C2(C)C, the Potency was “inactive”.
For O=C(O)c1cccc(C(=O)O)c1, the Potency was “inactive”.
With c1ccc2cc3c(ccc4ccccc43)cc2c1 the Potency was “inactive”.
In the case of CC[C@@H](N)CO, the “cytotoxicity” value was -5.33% (inactive).
With Cc1scc2c1N(C(=O)CN1CCN(C)CC1)c1ccccc1NC2=O the “cytotoxicity” value was 5.83% [at 35.3 µM] (inactive).
With CC(N)=O the “cytotoxicity” value was 0.121% [at 200 µM] (inactive).
With O=C1OC2(c3ccc(O)cc3Oc3cc(O)ccc32)c2ccccc21 the Potency was 1.55 µM (active) and 301 nM (active).
In the case of c1ccc2n[nH]nc2c1, the Potency was “inactive”.
For Oc1c(Cl)cc(Cl)c(Cl)c1Cc1c(O)c(Cl)cc(Cl)c1Cl, the Potency was “inactive”.
For c1ccc2c(c1)CCCC2C1=NCCN1 (centres undefined), the “cytotoxicity” value was -2.11% [at 35.3 µM] (inactive).
In the case of CN1C(=O)c2ccc([N+](=O)[O-])cc2C1=O, the “cytotoxicity” value was -3.72% (inactive).
In the case of Cc1cc(Cc2cc(C)cc(C(C)(C)C)c2O)c(O)c(C(C)(C)C)c1, the Potency was “inactive”.
For CCN(CC)CCOc1ccc(/C(=C(\Cl)c2ccccc2)c2ccccc2)cc1, the Potency was “inactive”.
For NCCO, the “cytotoxicity” value was -1.45% (inactive).

Experiment: A CellTox Green Cytotoxicity Assay to monitor cytotoxicity in HepG2 cells - 32 hour (AID 1224883); further: nearly all actives have a fitted effect of over 50% in size
Settings: CellTox Green fluorescence; series mostly up to 76.8 µM; cytotoxicity increase: at the top concentration
Outline: as §1
In the case of CCN(CC)c1ccc2c(C)cc(=O)oc2c1, the Potency was “inactive”.
With CCCN[C@H]1CCc2nc(N)sc2C1 the Potency was “inactive”.
For CC(C)(C)c1ccccc1, the “cytotoxicity increase” value was -7.02% (inactive).
In the case of NC12CC3CC(CC(C3)C1)C2, the “cytotoxicity increase” value was -16% [at 35.3 µM] (inactive).
For NC(N)=NC(=O)Cc1c(Cl)cccc1Cl, the “cytotoxicity increase” value was -6% [at 35.3 µM] (inactive).
With CC(C)(C)NC(=O)[C@@H]1CN(Cc2cccnc2)CCN1C[C@@H](O)C[C@@H](Cc1ccccc1)C(=O)N[C@H]1c2ccccc2C[C@H]1O the Potency was “inactive”.
With CCCCCCCCCCCCCC[P+](CCCC)(CCCC)CCCC the Potency was 19.4 µM (active) and 15.5 µM (active).
In the case of CCCNC(C)C(=O)Nc1ccccc1C (centres undefined), the “cytotoxicity increase” value was -2.46% [at 35.3 µM] (inactive).
For CCOc1ccccc1C(N)=O, the Potency was “inactive”.
In the case of CC(=O)CC(C)=O, the “cytotoxicity increase” value was 0.255% (inactive).
With O=c1n(CC2CO2)c(=O)n(CC2CO2)c(=O)n1CC1CO1 (centres undefined) the “cytotoxicity increase” value was 10.7% (inactive).
With NNCCc1ccccc1 the “cytotoxicity increase” value was -6.22% [at 35.3 µM] (inactive).
With CC1COC(=O)O1 (centres undefined) the Potency was “inactive and 43.6 µM (active)”.
In the case of CC1=CC(=O)c2ccccc2C1=O, the Potency was 43.6 µM (active) and 26.8 µM (active).
With O=Nc1ccc(Nc2ccccc2)cc1 the Potency was 49.2 µM (active) and 43.6 µM (active).
For Oc1ccc(Cl)cc1Cc1cc(Cl)ccc1O, the “cytotoxicity increase” value was 18.2% [at 35.3 µM] (inactive).
With CCCCOCCOC(=O)c1ccccc1C(=O)OCCOCCCC the Potency was “inactive”.
With CCn1cc(C(=O)O)c(=O)c2cc(F)c(N3CCNC(C)C3)c(F)c21 (centres undefined) the “cytotoxicity increase” value was -6.29% [at 35.3 µM] (inactive).
With O=C(O)CP(=O)(O)O the “cytotoxicity increase” value was -0.211% [at 35.3 µM] (inactive).
For CCN(CC)C(=O)Nc1ccc(OCC(O)CNC(C)(C)C)c(C(C)=O)c1 (centres undefined), the “cytotoxicity increase” value was -14.9% [at 35.3 µM] (inactive).
With CCOc1ccc2c(c1)C(C)=CC(C)(C)N2 the “cytotoxicity increase” value was 20% (inactive).
With COc1ccc(Cc2cnc(N)nc2N)cc1OC the “cytotoxicity increase” value was -22.1% [at 35.3 µM] (inactive).
In the case of Cc1occc(=O)c1OC(=O)C(C)C, the “cytotoxicity increase” value was 5.97% (inactive).
With CC(=O)C1=C(C)[C@@H]2C[C@@]3(C1)[C@H](C)CC[C@H]3C2(C)C the “cytotoxicity increase” value was 28.7% (inactive).
In the case of O=C(O)c1cccc(C(=O)O)c1, the Potency was “inactive”.
For c1ccc2cc3c(ccc4ccccc43)cc2c1, the Potency was “inactive”.
With CC[C@@H](N)CO the “cytotoxicity increase” value was 0.939% (inactive).
For Cc1scc2c1N(C(=O)CN1CCN(C)CC1)c1ccccc1NC2=O, the “cytotoxicity increase” value was -5.7% [at 35.3 µM] (inactive).
For CC(N)=O, the “cytotoxicity increase” value was 17.5% [at 200 µM] (inactive).
For O=C1OC2(c3ccc(O)cc3Oc3cc(O)ccc32)c2ccccc21, the Potency was 616 nM (active) and 301 nM (active).
For c1ccc2n[nH]nc2c1, the Potency was “inactive”.
With Oc1c(Cl)cc(Cl)c(Cl)c1Cc1c(O)c(Cl)cc(Cl)c1Cl the Potency was “inactive and 38.9 µM (active)”.
In the case of c1ccc2c(c1)CCCC2C1=NCCN1 (centres undefined), the “cytotoxicity increase” value was -9.33% [at 35.3 µM] (inactive).
In the case of CN1C(=O)c2ccc([N+](=O)[O-])cc2C1=O, the “cytotoxicity increase” value was -2.68% (inactive).
With Cc1cc(Cc2cc(C)cc(C(C)(C)C)c2O)c(O)c(C(C)(C)C)c1 the Potency was 43.9 µM (active) and 43.6 µM (active).
With CCN(CC)CCOc1ccc(/C(=C(\Cl)c2ccccc2)c2ccccc2)cc1 the Potency was 17.7 µM (active) and 21.3 µM (active).
With NCCO the Potency was “inactive”.
